Laboratory results reported in PubChem BioAssay AID488896 (Broad Institute, 2010).
In all, about 320,000 compounds went through this assay and about 3,100 (0.97%) were called active.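 The calls were made as follows: active = mean replicate inhibition of at least 70% and a set share of replicates each scoring 70 or more; inconclusive = meets just one of the two criteria; inactive = fails both criteria.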 Many of the other results were omitted from the sample, so actives are more common in it than they were.

target: Scavenger receptor class B member 1 (Mus musculus) (UniProt Q61009); assay: inhibitors of SR-BI mediated HDL lipid uptake, primary screen, ldlA[mSR-BI] cells, fluorescence, single point (AID 488896); settings: ldlA[mSR-BI] CHO cells, DiI-HDL uptake fluorescence, 3 h; at 12.5 µM; stronger effect = higher value;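 also: 0% = median of neutral control wells and 100% = median of positive control wells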
Sequence (Q61009 whole entry, looked up): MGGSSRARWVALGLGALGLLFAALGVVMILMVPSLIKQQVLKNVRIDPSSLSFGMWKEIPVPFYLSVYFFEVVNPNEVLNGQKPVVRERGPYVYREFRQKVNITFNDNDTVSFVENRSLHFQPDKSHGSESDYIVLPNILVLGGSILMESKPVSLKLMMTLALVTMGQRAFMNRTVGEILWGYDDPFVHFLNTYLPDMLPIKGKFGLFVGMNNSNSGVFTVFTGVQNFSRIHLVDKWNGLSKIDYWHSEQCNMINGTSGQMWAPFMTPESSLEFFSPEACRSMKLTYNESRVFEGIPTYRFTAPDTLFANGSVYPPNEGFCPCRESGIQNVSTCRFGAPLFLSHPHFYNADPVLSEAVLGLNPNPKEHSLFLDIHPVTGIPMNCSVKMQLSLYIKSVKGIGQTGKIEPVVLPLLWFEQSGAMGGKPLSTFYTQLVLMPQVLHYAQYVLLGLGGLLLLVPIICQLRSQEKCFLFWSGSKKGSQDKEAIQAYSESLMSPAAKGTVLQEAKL

inhibition, active:
O=C(N/N=C/c1cc(Cl)cc([N+](=O)[O-])c1O)C(O)(c1ccccc1)c1ccccc1 77.8%
O=C(N/N=C/c1ccc(OCC2COCCO2)cc1)c1ccc(Br)cc1 (centres undefined) 74.1%
CC1(C)Cc2cccc(OCC(=O)N3CCN(c4ccc([N+](=O)[O-])cc4)CC3)c2O1 71.3%
CCCCCCC(=O)Nc1nc(C)c(-c2csc(Nc3cccc(OC)c3)n2)s1 87.2%
C=CCNC(=O)c1sc(SC)cc1-c1ccc(Cl)cc1 73.9%
C/C(=N\NC(=O)c1ccc(NS(=O)(=O)c2cccs2)cc1)c1ccc2ccccc2c1 75.7%
COc1cc(NC(=O)c2cccs2)ccc1NC(=O)c1ccccc1Cl 83.3%
CCn1c2ccccc2c2cc(NC(=O)COC(=O)c3cc(S(=O)(=O)N4CCCCC4)ccc3Cl)ccc21 77.1%
CCOc1cc(N2CCOCC2)c(OCC)cc1NC(=O)COc1cccc(Cl)c1 74.8%
CCOc1ccc(OCCSc2nc3ccccc3n2CC(=O)O)cc1 71.7%
CCOc1cc(NC(=O)c2ccco2)c(OCC)cc1NC(=O)COc1ccccc1 80.9%

inhibition, inactive:
Cc1ccccc1OCC(=O)Nc1ccc(S(=O)(=O)N2CCOCC2)cc1 -12.4%
COc1ccc(C(=O)Nc2cccc(/C=C(/CCC(=O)O)c3nc4ccccc4s3)c2)cc1 36.4%
CC(=O)N1CCN(C(=O)Nc2cccc(C(F)(F)F)c2)CC1 -9.59%
COc1cccc(/C=C2/SC(=S)N(CC(=O)NC3C=CS(=O)(=O)C3)C2=O)c1 (centres undefined) 6.75%
CC(=O)Nc1ccc(NC(=O)COc2ccccc2C(=O)Nc2cccc(Cl)c2Cl)cc1 63.3%
COc1cccc(C=CC(=O)C=CC=Cc2ccccc2)c1 -11.1%
CC(C)(C)c1nnc2sc(SCC(O)=C(C#N)c3nc4ccccc4[nH]3)nn2c1=O 22.5%
O=C(Cc1ccc(S(=O)(=O)N2CCOCC2)s1)Nc1ccc(Br)c(C(F)(F)F)c1 -43.4%
O=C(NOCc1ccccc1)c1cccc([N+](=O)[O-])c1 -13.8%
O=C(Nc1ccccc1)c1ccc2c(c1)OCCCO2 -9.51%
N#CC1=C(N)Oc2cc(N)ccc2C1c1ccccc1 (centres undefined) -23.9%
CCC(C)C(=O)Nc1ccccc1N1CCN(c2ccc(F)cc2)CC1 (centres undefined) 36.3%
CCOc1ccc(S(=O)(=O)N2CCN(C(=O)c3oc4ccccc4c3C)CC2)cc1 -15.2%
COc1ccc(/C=C2\SC(=N)N(c3ccc(F)cc3)C2=O)cc1 13.3%
CN(C(=O)c1ccccn1)c1nnc(-c2ccccn2)s1 -7.4%
COc1cccc(C(=O)Nc2ccc(N3CCN(C(=O)c4ccco4)CC3)cc2)c1 36.3%
CSc1ncnc2c1ncn2CC(=O)C1CCC2C3CCC4=CC(=O)CCC4(C)C3CCC12C (centres undefined) -12.4%
O=C(NCC1CCCCC1)NCC1CCCCC1 -12.9%
O=C(Nc1ccccc1C(=O)O)c1cc(S(=O)(=O)N2CCCCC2)cs1 -2.98%
Cc1ccc(OCCNC(=O)c2cccc(S(=O)(=O)N3CCN(Cc4ccccc4)CC3)c2)cc1 20.6%
c1ccc(-c2nnc(N3CCOCC3)c3ccccc23)cc1 27.8%
COc1cccc(C(=O)NNC(=O)c2cccc(F)c2)c1 -14.2%
COc1ccc(-c2sc3ccc(OC)cc3c2C#Cc2ccccn2)cc1 56.6%
Cc1cc([N+](=O)[O-])ccc1NS(=O)(=O)c1ccccc1 -11.2%
CCOC(=O)/C(C#N)=C/c1ccc(OCC(=O)Nc2ccccc2)c(OC)c1 -11.4%
COc1ccc2c(c1)C(=O)CC(c1ccccc1)O2 (centres undefined) 17.3%
COc1ccc(OC)c(NC(=O)c2cccc(S(=O)(=O)N3CCN(C(C)=O)CC3)c2)c1 10.1%
COc1ccc(NC(=O)/C(N=Nc2cccc(S(=O)(=O)Nc3ccc(SC(F)F)cc3)c2)=C(\C)O)cc1 -19.4%
C#CCOCCOCCOCCNc1nc(N2CCN(C(=O)Cn3cc(CCO)nn3)CC2)nc(N2CCN(C(=O)[C@H](CCCCN)n3cc(CCCC)nn3)CC2)n1 -18.7%
COc1ccc(-c2nc3n(c2Br)CCC3)cc1 4.81%
O=C(c1cccc(S(=O)(=O)N2CCCCCC2)c1)N1CCN(Cc2ccccc2)CC1 19.3%
COc1cc(O)c2c(=O)c3c(O)c(O)ccc3oc2c1OC 10.1%
COc1ccc(N=C2C=CC(=O)O2)cc1 -24.8%
CC(C=Cc1ccccc1)=NNS(=O)(=O)c1ccc([N+](=O)[O-])cc1 -6.47%
CCOc1cc(NC(=S)NCc2ccco2)c(OCC)cc1NC(=O)c1ccco1 43.4%
CCC(C(=O)OCC(=O)Nc1ccccc1-c1ccccc1)c1ccccc1 (centres undefined) -4.74%
COc1ccc(C(=O)NCCCN2CCOCC2)cc1Br -15.8%
COC(=O)c1cnc(Nc2cc(C)ccc2OC)c2ccccc12 11.3%
O=C(NNC(=O)c1ccc2ccccc2c1)c1ccc(Cl)cc1 -17.1%
CCOc1ccc(NC(=O)CN(C)C(=O)CCSc2ccc(F)cc2)cc1OCC 39.6%
COc1cc(OC)cc(-c2nnc(N(C)C(=O)c3ccncc3)s2)c1 45%
Cc1cc(C(=O)NNC(=O)c2ccccc2O)c(C)o1 13.4%
COc1ccc(S(=O)(=O)N2CCc3ccccc32)cc1C(=O)Nc1cc(S(C)(=O)=O)ccc1Cl 27.5%
COc1ccccc1NC(=O)c1cc(Cl)nc2ccccc12 66.5%
COc1cccc(CC(=O)Nc2ccc(-c3csc(C)n3)cc2)c1 22%
COc1cc2[nH]c(O)c(C=O)c2cc1OC -52%
COCCOC(=O)c1[nH]c2c(c1C)C(=O)CC(c1ccc(OC)cc1)C2 (centres undefined) 41.6%
Cc1ccc(S(=O)(=O)N2CCN(C(=O)COC(=O)/C=C/c3cccc(Cl)c3)CC2)c(C)c1 -11.6%
